Bioassay records as filed in PubChem BioAssay.
An excerpt weighted towards active compounds, which were near 21% of everything screened.
CYP2C9 inh = blocks human cytochrome P450 2C9; P11712; CYP2C9 Supersomes, luciferin-H conversion, luminescence; inhibition, % at 5 µM; hit rate 20% among 96,000; AID 777;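 active = blocking of liver enzyme CYP2C9 beyond about 50% at 5 µM, limit read from the data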
CYP2C19 act = activators of human cytochrome P450 2C19 | P33261 | AID 1025 | activation factor at 5 µM | 96,000 tested, under 10 active | recombinant CYP2C19, luciferin-H EGE luminescence; active compounds read high; 0 = fully inhibited enzyme, 1 = untreated enzyme;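 active = activation factor of at least 2 at 5 µM in the primary screen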
Target sequence (P33261 whole entry, looked up): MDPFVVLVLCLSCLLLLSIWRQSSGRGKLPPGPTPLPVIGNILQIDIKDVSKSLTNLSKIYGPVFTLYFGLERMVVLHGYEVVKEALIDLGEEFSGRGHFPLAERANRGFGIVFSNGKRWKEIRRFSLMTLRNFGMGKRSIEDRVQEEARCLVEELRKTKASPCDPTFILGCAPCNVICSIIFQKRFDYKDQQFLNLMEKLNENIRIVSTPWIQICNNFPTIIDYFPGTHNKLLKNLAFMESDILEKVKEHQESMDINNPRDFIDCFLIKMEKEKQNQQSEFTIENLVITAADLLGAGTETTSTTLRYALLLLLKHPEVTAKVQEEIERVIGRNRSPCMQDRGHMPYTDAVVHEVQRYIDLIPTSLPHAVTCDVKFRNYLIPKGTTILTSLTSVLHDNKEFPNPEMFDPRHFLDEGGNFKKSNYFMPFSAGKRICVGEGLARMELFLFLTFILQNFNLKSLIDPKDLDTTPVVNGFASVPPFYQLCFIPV
MRP resist rev = MRP-mediated drug resistance reversal; AID 602; differential viability (reversal), % at 10 µM; hit rate 0.04% among 85,000; H69AR cells + 2 uM doxorubicin, CellTiter-Glo, 72 h;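 active = viability drop by adding the cancer drug above about 55%, with treated viability meeting a 40% cutoff, limit read from the data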;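 note: larger differential means the compound sensitizes cells more to doxorubicin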
CYP2C19 inh = inhibitors of human CYP2C19; hit rate 21% among 96,000; CYP2C19 Supersomes, luciferin-H EGE luminescence, 30 min; inhibition, % at 5 µM;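 active = CYP2C19 inhibition above a set limit at 5 µM in the primary screen, cut at about 50% in these data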
MRP-1 activ = activates MRP-1; hit rate 0.61% among 140,000; H69AR cells + doxorubicin, viability rescue, CellTiter-Glo; viability increase, % at 10 µM;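 active = viability gain under doxorubicin at or above a set limit, the compound median plus 3 SD, cut at about 4.7% in these data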;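 note: MRP-1 overexpressing cells given doxorubicin 25 µM after compound pretreatment; 18-22 h compound pretreatment then 72 h with doxorubicin before readout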
CYP2C9 activ = CYP2C9 (human) activation. hit rate 1.4% among 96,000. recombinant CYP2C9, luciferin-H conversion, luminescence; active compounds read high; factor 1 = untreated enzyme, 0 = blocked. AID 1024. activation factor at 5 µM. P11712;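 active = activation factor of 2 or more for CYP2C9 at a 5 µM dose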
Numbers stand for hits; i = inactive; nt = no result given.

SMILES	CYP2C9 inh	CYP2C19 act	MRP resist rev	CYP2C19 inh	MRP-1 activ	CYP2C9 activ
COc1cc(Cl)c(C)cc1NC(=O)CSc1cc(Cl)ccc1Cl	nt	nt	nt	nt	i	nt
CC1(C)NC(=O)N(CC(O)COc2cccc(F)c2)C1=O (stereo not drawn)	i	i	i	69	i	i
Cc1ccccc1Nc1nc(N)nc(CSc2nnnn2-c2ccccc2)n1	82	i	i	88	i	i
COc1ccc(CCn2c(C)cc3c(c2=O)C(c2ccncc2)C(C#N)=C(N)O3)cc1OC (stereo not drawn)	79	i	i	83	i	i
CN(C)c1nc(N)nc(CSc2nnnn2C)n1	i	i	i	i	i	i
CN(c1ccc(Cl)cc1)c1cc(=O)n(C)c2ccccc12	97	i	i	100	i	i
CCN(CC)CCNS(=O)(=O)c1ccc(OC)c(Br)c1	i	i	nt	i	i	i
COc1ccc(/C(C#N)=C/c2c(-c3ccc(Cl)cc3)nc3c(C)cccn23)cc1	57	i	nt	52	i	i
CCN1CCN(c2ncc(C(=O)Nc3ccccc3C(=O)OC)c3ccccc23)CC1	55.7	i	i	i	i	i
O=C(Cn1nc(Cl)nc1Cl)c1cc2ccccc2oc1=O	61.8	i	i	i	i	i
O=C(Nc1ccn(Cc2c(F)c(F)c(F)c(F)c2F)n1)c1ccc(COc2ccccc2Cl)cc1	70	i	nt	i	i	i
CC(C)C(NC(=O)OCc1ccccc1)C(=O)NCC(=O)OC(C)(C)C (stereo not drawn)	i	i	i	82.6	i	i
Cn1c(Cc2ccccc2)nnc1SCC(=O)Nc1ccccc1N1CCOCC1	i	i	i	i	i	i
O=S(=O)(c1ccc(Cl)cc1)N1CCN(C(=S)Nc2ccc(F)c(Cl)c2)CC1	nt	nt	nt	nt	i	nt
Cc1cc(OCc2ccc(C(=O)NN=C3CCCC3)cc2)ccc1Cl	nt	nt	nt	nt	i	nt
COc1ccccc1N1CCN(C(c2ccccn2)c2nnnn2C2CCCCC2)CC1 (stereo not drawn)	i	i	i	i	i	i
COc1cc(C(Nc2ccc3c(c2)OCO3)C(=O)NC2CCCCC2)cc(OC)c1OC (stereo not drawn)	i	i	i	74	i	i
CC1CCN(CCOc2ccc(Cl)c(Cl)c2)CC1	nt	nt	nt	nt	i	nt
CCOc1ccc(CCNC(=O)CSc2cc(=O)n(C)c3ccccc23)cc1OCC	nt	nt	nt	nt	i	nt
Cc1ccc2c(c1)N(CCC(=O)NCc1cccs1)C(=O)C(C)O2 (stereo not drawn)	74	i	i	97	i	i
Cc1[nH]cnc1CSCCN	74	i	i	i	i	i
COc1cccc(C2N(c3cccc(Cl)c3)C(=O)C3CCCN32)c1OC (stereo not drawn)	70	i	i	78	i	i
Cc1cc(C(F)F)n2ncc(C(=O)NCCc3ccc(Cl)cc3)c2n1	i	i	i	85	i	i
CCN(CC)S(=O)(=O)c1cc(C(=O)O)c(Cl)cc1Cl	i	i	i	i	i	i
CCOC(=O)N1CCN(S(=O)(=O)c2ccc(C)cc2)C1c1ccccc1 (stereo not drawn)	69.8	i	i	90.6	i	i
SMILES	CYP2C9 inh	CYP2C19 act	MRP resist rev	CYP2C19 inh	MRP-1 activ	CYP2C9 activ
CON(C)c1nc(OCCNC(=O)OCc2ccc(Cl)cc2C)nc(N(C)C)n1	nt	nt	i	nt	i	nt
Cc1ccc(NS(=O)(=O)c2cc(C(=O)NCCSc3ccc(C)cc3)ccc2C)cc1	78	i	nt	67	i	i
CN1CCN(c2c3c(c(C#N)c4nc5ccccc5n24)CCCC3)CC1	nt	nt	i	nt	nt	nt
CCC(=O)n1nc(-c2ccccc2)nc1SCC(=O)Nc1ccc(C)cc1	i	i	nt	i	i	i
O=S(=O)(Nc1ccc(N2CCOCC2)cc1)c1ccccc1	84	i	i	99	i	i
CC1Cc2ccccc2N1C(=O)CSc1nnc(-c2ccc(S(=O)(=O)N3CCCC3)cc2)o1 (stereo not drawn)	88.1	i	i	65.9	i	i
CCC(CC)c1nc(NCCC(=O)O)c2ccccc2n1	i	i	i	i	i	i
COc1ccc(S(=O)(=O)NCC2CCC(C(=O)N3CCC4(CC3)OCCO4)CC2)cc1 (stereo not drawn)	nt	nt	nt	nt	i	nt
COc1ccc(CN2C(=O)c3cccnc3C2Nc2ccc(C)cc2)cc1 (stereo not drawn)	62.7	i	i	63.4	i	i
COc1ccc(N(CC(=O)NCc2ccco2)S(=O)(=O)c2ccc(OC)c(OC)c2)cc1	i	i	i	100	i	i
COc1cccc(C(C(=O)NCc2ccco2)N(C(=O)Cn2nnc3ccccc32)C2CC2)c1OC (stereo not drawn)	i	i	i	i	i	i
Cc1c(Cl)cccc1NC(=O)CC(NCCN1CCOCC1)C(=O)O (stereo not drawn)	nt	nt	i	nt	nt	nt
COC(=O)C1=C(C)Nc2ccc(C)cc2S1	i	i	i	62	i	i
CCCCCCCOc1ccc(OC(=O)c2cccnc2)cc1	76.8	i	i	66.0	i	i
